Screening data (PubChem)
Only a selection was taken, and hits are over-represented in it overall.
Shiga inhibitor: inhibitors of Shiga toxin in Vero cells; Vero cells, Shiga toxin protein synthesis inhibition reporter; inhibition, % at 38.7 µM; 9.2% of 290,000 active; in the data active = inhibition mostly above about 28%, no sharp cut-off; inactive = mostly below about 43%; also: 0% is about no effect
FBPA Giardia inh: Giardia lamblia aldolase inhibition; purified Giardia FBPA; Potency, µM (series often up to 59.6 µM), without a hit: top-dose activity, negative = inhibition, hits mostly inhibitors; 0.71% of 290,000 active; AID 2451; also: potency is read from the fitted curve at half-maximal effect; % is scaled to controls: 0 for no effect and ±100 for the full control effect; nearly all actives have a fitted effect of over 55% in size
Target sequence (A8B2U2 whole entry, looked up): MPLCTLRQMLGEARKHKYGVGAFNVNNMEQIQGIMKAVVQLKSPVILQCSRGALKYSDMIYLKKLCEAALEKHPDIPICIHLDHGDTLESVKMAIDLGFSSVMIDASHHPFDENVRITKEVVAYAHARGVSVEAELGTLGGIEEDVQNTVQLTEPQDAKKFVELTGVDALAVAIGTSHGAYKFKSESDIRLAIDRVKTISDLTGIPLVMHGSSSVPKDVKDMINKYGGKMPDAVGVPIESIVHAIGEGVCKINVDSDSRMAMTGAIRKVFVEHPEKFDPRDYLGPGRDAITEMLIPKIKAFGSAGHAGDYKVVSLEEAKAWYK
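Giardia FBPA (40 nM reagent) was preincubated 10 min at RT with compound (up to 57.5 uM final), then substrate plus GAPDH/TPI/NAD/arsenate coupling system with diaphorase/resazurin was added; resorufin fluorescence (525/598 nm) was read after 20 min.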
RE007 growth inh: less growth of the S. pombe RE007 Vpr strain; S. pombe RE007 Vpr strain, BacTiter-Glo ATP luminescence, 24 h; Potency, µM (top dose mostly 92.2 µM), inactives show at the highest dose activity change, negative = less growth, hits mostly inhibitors; 0.21% of 360,000 active; AID 651644; active = well fitted falling curve with a large enough effect; inconclusive = small, poorly fitted or top-dose-only effect; inactive = no such curve, though single readings can be large or run the other way; also: potency is read from the fitted curve at half-maximal effect; % is scaled to controls: 0 for no effect and ±100 for the full control effect; nearly all actives have a fitted effect of over 50% in size
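Fission yeast RE007 carrying one integrated HIV-1 vpr copy, seeded at OD 0.01 in PMG+AL medium with 23 nL pinned compound. Grown 24 h at 30 degrees; viability read by BacTiter-Glo luminescence after 5 min.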
Tb PYK inh: blocks Trypanosoma brucei pyruvate kinase | Potency, µM (series often up to 76.8 µM), for inactives: top-dose activity, negative = inhibition, actives largely listed as inhibitors | AID 624173 | TbPYK enzyme, Kinase-Glo Plus ATP luminescence, 45 min | Q57TT1 | 0.12% of 410,000 active; also: potency is read from the fitted curve at half-maximal effect; % is scaled to controls: 0 for no effect and ±100 for the full control effect; nearly all actives have a fitted effect of over 50% in size
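Assay buffer: 50 mM TEA pH 7.2, 100 mM KCl, 10 mM MgCl2, 0.05% BSA, 0.01% Tween-20. Pyruvate kinase from T. brucei plus substrate met compound, then ADP (130 uM final). Luminescence was read post 45 min RT.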
CHX counter: counter-screen hit for Shiga toxin inhibitors, cycloheximide; cell reporter, cycloheximide protein synthesis inhibition counterscreen; max response, %; 12% of 300,000 active; AID 2314; in the data active = max response mostly above about 13%, no sharp cut-off; inactive = mostly below about 14%; also: read at 38.3 µM for the half of the compounds with a filed dose; 0% is about no effect
LmPK inh: LmPK (Leishmania mexicana) enzyme inhibition. 0.37% of 290,000 active. Q27686. AID 1721. purified LmPK, Kinase-Glo ATP luminescence, 1 h. Potency, µM (series often up to 57.5 µM), for the others: at the highest dose activity change, negative = inhibition, usual class: inhibitors; also: potency is read from the fitted curve at half-maximal effect; % is scaled to controls: 0 for no effect and ±100 for the full control effect
Target sequence (Q27686 whole entry, looked up): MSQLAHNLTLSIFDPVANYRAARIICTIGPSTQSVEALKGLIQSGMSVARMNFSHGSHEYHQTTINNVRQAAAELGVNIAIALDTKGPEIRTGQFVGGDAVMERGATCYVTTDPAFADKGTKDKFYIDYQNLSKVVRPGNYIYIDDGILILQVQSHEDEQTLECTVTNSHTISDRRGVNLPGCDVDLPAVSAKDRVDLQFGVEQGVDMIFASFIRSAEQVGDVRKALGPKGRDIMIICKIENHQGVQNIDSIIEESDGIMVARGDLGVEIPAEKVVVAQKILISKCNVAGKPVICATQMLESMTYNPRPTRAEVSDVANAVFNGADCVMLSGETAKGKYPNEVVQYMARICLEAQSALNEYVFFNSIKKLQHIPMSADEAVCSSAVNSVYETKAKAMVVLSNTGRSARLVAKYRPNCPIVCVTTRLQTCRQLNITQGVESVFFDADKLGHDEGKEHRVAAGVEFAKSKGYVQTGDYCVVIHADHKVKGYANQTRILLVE
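ATP generated from ADP (0.1 mM) and PEP (0.5 mM) by 0.1 nM LmPK over 1 h at room temperature (pH 7.2 imidazole buffer) was detected by coupled luciferase luminescence. Values were normalized to uninhibited and no-enzyme wells.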
Active calls of the source: *; ? = inconclusive; nt = no result given; [ ] = dose if it differs, or a comment. Unless noted, calls follow the shape of the dose curve; as a rule, active = well fitted curve in the direction sought with a large enough effect; inconclusive = small, poorly fitted or top-dose-only effect, or another doubt; inactive = no such curve, though single readings can be large; an effect the other way counts as inactive or inconclusive.

SMILES	Shiga inhibitor	FBPA Giardia inh	RE007 growth inh	Tb PYK inh	CHX counter	LmPK inh
COc1ccc(-c2oc3ccccc3c2C(=O)OCc2ccccc2)cc1	33.7*	13.4%	1.0%	-6.0%	31.0*	6.0%
Cc1ccc(S(=O)(=O)Oc2cccc(/C=N/Nc3ccc(C(=O)O)cc3)c2)cc1	25.6*	17.7µM*	5.4%	-2.3%	36.6*	1.3%
CCCCCCCCCCCCC/C=C/[C@@H](O)[C@@H](N)COP(=O)(O)O	2.4	-0.6%	nt	nt	-1.4	nt
Cn1c(NCc2ccc(Cl)cc2)nc2ccccc21	55.6*	-1.8%	4.7%	-5.9%	38.4*	-12.8%
CCOC(=O)CSc1nc2c(sc3ccc([N+](=O)[O-])cc32)c(=O)n1Cc1ccco1	42.6*	3.0%	-10.7%	8.3%	31.6*	-1.3%
COc1ccccc1C(=O)Nc1ccc2c(c1)nc(CCNC(=O)c1ccco1)n2C	15.5	-2.6%	-10.5%	5.9%	5.7	-0.8%
O=C(Nc1ccc2c(c1)OCO2)c1cc(-c2ccc(Cl)cc2)on1	nt	nt	nt	0.6%	nt	nt
COC(=O)c1sccc1NC(=O)Nc1ccc(C)cc1	86.5*	nt	?	-27.1%	45.5*	-21.7%
O=C(N/N=C/c1cccc(Oc2ccccc2)c1)c1cc[n+]([O-])cc1	13.0	-4.3%	1.6%	2.9%	2.0	2.2%
CCC(CC)NC(=O)/C=C/c1ccccc1Cl	69.2*	-0.6%	-19.8%	-13.2%	35.1*	-19.4%
CC(=O)c1cccc(NC(=O)Cc2cccs2)c1	18.8	-3.8%	-6.7%	-1.5%	9.8	1.3%
Cc1ccc2nc(C)cc(C(=O)N3CCCC(CO)(Cc4ccccc4C)C3)c2c1 (stereo not given)	27.1	-0.3%	-16.5%	-1.6%	7.2	-0.1%
O=C(COc1ccc(Br)cc1)N1CCCCCC1	43.7	4.2%	9.2%	7.8%	14.4*	7.6%
COc1cc(C2OC(=O)C3C(c4ccc(OC(C)=O)c(OC)c4)OC(=O)C23)ccc1OC(C)=O (stereo not given)	nt	nt	5.5%	8.6%	nt	nt
CC(=O)c1ccc(NC(=O)CSc2nc(C3CCCC3)nc3c2c(=O)n(C)c(=O)n3C)cc1	nt	nt	nt	-11.8%	nt	nt
CCOC(=O)C1(Cc2ccc(OC)cc2)CCN(C(=O)c2cc3ccccc3[nH]2)CC1	118.3*	-0.1%	-27.2%	0.5%	53.9*	-7.9%[11.5 µM]
O=S(=O)(NCC(c1ccco1)S(=O)(=O)c1cccs1)c1ccc(Cl)cc1 (stereo not given)	nt	nt	nt	-0.5%	nt	nt
O=C(Nn1c(SCc2ccc(F)cc2)nc2ccsc2c1=O)c1ccccc1	19.2	6.1%	26.0%	12.0%	27.6*	7.2%
COc1cccc(C2=Nc3cccc4cccc(c34)N2)c1	15.7	?	-17.2%	-7.6%	14.0*	-0.2%
O=C(CC1Sc2ccccc2NC1=O)Nc1cccc(C(F)(F)F)c1 (stereo not given)	nt	nt	nt	1.3%	nt	nt
O=C(CC1C(=O)N(c2ccc(F)cc2)C(=O)N1Cc1ccc2c(c1)OCO2)Nc1ccc(Cl)cc1 (stereo not given)	nt	nt	nt	1.6%	nt	nt
COc1ccccc1NC(=O)C(=O)N1CCCC1	60.4*	-0.7%	-23.2%	2.9%	18.8*	2.3%
C=CCNCCCOc1ccc(C)cc1Br	65.0*	-9.2%	5.4%	4.5%	27.1*	-2.7%
Cc1ccnc(NC(=O)c2cccc(S(=O)(=O)N3CCN(c4ccccc4)CC3)c2)c1	nt	nt	-24.4%	5.9%	nt	nt
CCOc1ccc2nc(NC(=O)CN3CCN(CC)CC3)sc2c1	17.1	?	0.6%	6.2%	12.4	0.1%
SMILES	Shiga inhibitor	FBPA Giardia inh	RE007 growth inh	Tb PYK inh	CHX counter	LmPK inh
C/C(=N\NC(=O)c1ccccc1OCc1ccc(F)cc1)c1ccccn1	nt	nt	-16.8%	0.0%	nt	nt
CCNC(=O)c1sc2cc(C)ccc2c1Cl	39.1*	-4.2%	-1.9%	2.3%	25.2*	0.0%
O=C(NCCc1ccccc1)c1ccco1	86.1*	13.4%	13.4%	-6.7%	49.5*	-2.5%
O=C(Nc1ccc2c(c1)OCCO2)N1CCN(c2ccc(F)cc2)CC1	34.9*	18.8%	18.2%	-15.4%	38.2*	-0.4%
Cc1cccc(NC(=O)CSc2nc3n[nH]c(C)c3c(=N)n2-c2cccc(Cl)c2)c1	nt	nt	nt	-2.8%	nt	nt
Cc1ccsc1/C=N/N1CCOCC1	13.4	1.9%	-10.2%	-11.4%	1.8	-5.0%
COC(=O)c1sccc1NC(=O)NC1CCCCC1	30.9	-6.7%	-12.3%	2.1%	47.3*	-12.5%
Cc1ccc(-n2nc3c(N4CCC(C(=O)NCCC(C)C)CC4)nnc(C)c3c2C)cc1	nt	nt	nt	2.0%	nt	nt
CCc1cccc(NC(=O)Cn2cc(C(=O)c3ccncc3)c(=O)c3cc(C)c(C)cc32)c1	nt	nt	nt	-4.3%	nt	nt
CC[C@H](C)[C@H](NC(=O)[C@H](CCCNC(=N)N)NC(=O)[C@@H](NC(=O)[C@H](CCCNC(=N)N)NC(=O)[C@H](CCCCN)NC(=O)[C@H](CCCNC(=N)N)NC(=O)[C@@H](NC(=O)[C@H](CC(N)=O)NC(=O)[C@@H](N)CS)[C@@H](C)O)[C@@H](C)CC)C(=O)N[C@@H](CCC(N)=O)C(=O)N[C@@H](CCCNC(=N)N)C(=O)NCC(=O)N1CCC[C@H]1C(=O)NCC(=O)N[C@@H](CCCNC(=N)N)C(=O)N[C@@H](C)C(=O)N[C@@H](Cc1ccccc1)C(=O)N[C@H](C(=O)N[C@H](C(=O)N[C@H](C(=O)NCC(=O)N[C@@H](CCCCN)C(=O)O)[C@@H](C)CC)[C@@H](C)O)C(C)C	-1.4	-8.7%	nt	nt	9.2	nt
O=C(N/N=C/c1c(O)n(Cc2ccccc2)c(=O)[nH]c1=O)c1ccncc1	1.8	17.4%	-11.6%	-1.2%	-0.8	0.2%
Cc1cc(/C=C2\SC(=S)NC2=O)c(C)n1-c1cccc(O)c1	64.5*	10.3%	20.8%	-8.9%	40.9*	-29.3%
CSc1ccccc1NC(=O)c1cc(C(C)C)on1	116.8*	-0.8%	-28.3%	-12.8%	50.3*	-16.0%
CCOC(=O)CSc1nc(-c2ccccc2)nc2ccc(C)cc12	-3.7	6.3%	-8.7%	4.2%	-1.6	2.1%
Cc1onc(-c2ccccc2)c1CNS(=O)(=O)c1ccccc1[N+](=O)[O-]	1.7	-0.5%	-0.3%	-22.3%	-0.9	-1.4%
CC[C@H](C)[C@H](NC(=O)[C@H](CCC(=O)O)NC(=O)CNC(=O)[C@H](CCCCN)NC(=O)[C@H](CCC(=O)O)NC(=O)[C@H](CCSC)NC(=O)[C@H](CCSC)NC(=O)[C@H](CCSC)NC(=O)[C@H](CCC(=O)O)NC(=O)CNC(=O)[C@H](CO)NC(=O)[C@H](CO)NC(=O)[C@H](CO)NC(=O)[C@@H](N)CC(N)=O)C(=O)N[C@@H](CCCCN)C(=O)O	-5.8	3.2%	nt	nt	1.2	nt
CCN(C(=O)COC(=O)c1cc(S(=O)(=O)N(C)C)ccc1Cl)C1CCS(=O)(=O)C1 (stereo not given)	nt	nt	-12.7%	3.4%	nt	nt
CCS(=O)(=O)N1Cc2ccccc2CC1C(=O)Nc1nc2c(C)cccc2s1 (stereo not given)	60.5*	0.1%	6.9%	5.2%	27.4*	1.2%
COc1ccccc1CNC(=O)c1c[nH]c2ccc(S(=O)(=O)Nc3cc(C)cc(C)c3)cc2c1=O	nt	nt	nt	-0.4%	nt	nt
CC(C)CC(=O)Nc1ccc(Oc2ccc(NC(=O)CC(C)C)cc2)cc1	5.0	-0.1%	-1.5%	1.8%	-1.0	13.1%
CCOC(=O)N1CCN(C(=O)CNC(=O)c2nn(-c3ccc(OC)cc3OC)c(=O)c3ccccc23)CC1	31.5*	-1.3%	3.2%	-0.4%	24.7*	3.0%
C/C(=N\NC(=O)C1CCCC1)c1ccc(Cl)cc1	52.4*	nt	0.1%	4.4%	40.7*	1.0%
O=c1c(-c2cccc(F)c2)nc2cncnc2n1-c1ccccc1	nt	-2.4%	nt	-6.8%	nt	nt
Cc1cc(C)cc(N2CCn3c2nc2c3c(=O)n(Cc3c(F)cccc3Cl)c(=O)n2C)c1	nt	nt	nt	4.3%	nt	nt
CCOC(=O)Cn1cnc2c(cnn2-c2ccccc2)c1=O	41.5	5.5%	10.2%	0.4%	20.7*	4.5%
COc1ccccc1P(=O)(Cc1ccccc1)c1ccccc1 (stereo not given)	-5.0	-5.6%	-4.1%	0.6%	-6.7	-5.5%
O=C(Nc1ccc2c(c1)OCO2)c1cc(-c2ccc(O)cc2)on1	106.0*	6.2%	11.2%	2.7%	39.5*	-3.6%
